Sa RN4220 lethal: S. aureus RN4220 growth inhibition; OD600, 16 h; inhibition, % (concentration not given with the values); hit rate 0.33% among 330,000; AID 1259311; in the data active means inhibition above about 85%;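 further: plate controls were untreated cells for no effect and reference antibiotic for full effect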
ugtP null kill: kills S. aureus RN4220 lacking UgtP. growth inhibition, % (no concentration beside the values). hit rate 0.54% among 330,000. S. aureus RN4220 ugtP deletion, OD600 growth, 16 h; in the data active means growth inhibition above about 68%;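 further: plate controls were untreated wells for no effect and antibiotic for full effect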
PrPC TRFRET: inhibitors of human cell surface prion protein PrPC. TR-FRET read-out. AID 720596. hit rate 0.43% among 370,000. inhibition, % at 13.8 µM. P04156; in the data active means inhibition above about 24%; further: 0% = median of the test wells and 100% = reference compound wells
BJeLR viability: kills HRASV12-expressing BJeLR cells; BJeLR (HRASV12) viability, CellTiter-Glo ATP luminescence, 48 h; inhibition, % (no concentration beside the values); hit rate 0.17% among 300,000; AID 1554; in the data active means inhibition above about 50%
Starred values were filed as active, the others as inactive. Rows were chosen to be rich in hits. Some 0.95% of all compounds tested hit in one or more screens of this group.

COc1cc(NC(=O)c2ccc([N+](=O)[O-])o2)ccc1NC(=O)c1cccs1 was read as Sa RN4220 lethal 99.9*, ugtP null kill 100.0*, PrPC TRFRET 9.8 and BJeLR viability -16.0.
For CCCCOc1ccc(CSCCN=C(N)N)cc1 the results were Sa RN4220 lethal 20.9, ugtP null kill 100.1*, PrPC TRFRET 3.8 and BJeLR viability -0.1.
`CCOC(=O)c1c(-c2ccccc2)oc2ccc(OC)cc12` gave Sa RN4220 lethal -2.5, ugtP null kill 89.6*, PrPC TRFRET -1.0 and BJeLR viability 3.0.
For CCC1Oc2ccccc2N(CC(=O)NC2CCCCC2)C1=O (configuration not stated) the results were Sa RN4220 lethal 9.7, ugtP null kill 100.8*, PrPC TRFRET 3.4 and BJeLR viability -0.5.
For Cc1cccc(Oc2cc([N+](=O)[O-])cc3c2C(=O)Nc2ccccc2O3)c1 the results were Sa RN4220 lethal 98.2*, ugtP null kill 97.3*, PrPC TRFRET 14.8 and BJeLR viability 2.5.
`COc1ccc2cc(CNCCOCCOCCNCc3ccc4cc(OC)ccc4c3)ccc2c1` gave PrPC TRFRET 32.1*.
O=C(Nc1cccc(S(=O)(=O)Nc2ccc(Cl)cc2)c1)c1ccc(Cl)nc1 was read as Sa RN4220 lethal -9.5, ugtP null kill -6.9, PrPC TRFRET 29.5* and BJeLR viability 16.1.
O=C(NCCc1ccc(Cl)cc1)c1ccc(CS(=O)Cc2ccc(Cl)cc2)o1 (configuration not stated) was read as Sa RN4220 lethal -1.9, ugtP null kill 99.3*, PrPC TRFRET 1.5 and BJeLR viability 7.8.
CC(CCN1CCCCc2nc(C)c(C)cc21)=NOC(C)c1cn(C(CO)Cc2ccccc2)nn1 (configuration not stated) was read as Sa RN4220 lethal 6.2 and ugtP null kill -3.9.
CCN1C(=O)C2(C(C(=O)c3ccc(C)o3)=C(O)C(=O)N2CCCN2CCOCC2)c2ccccc21 (configuration not stated) was read as Sa RN4220 lethal 7.9, ugtP null kill -1.4, PrPC TRFRET -6.7 and BJeLR viability -3.6.
Oc1cc(O)cc(C=Cc2ccc(O)c(O)c2)c1 was read as Sa RN4220 lethal 23.8, ugtP null kill -6.5 and PrPC TRFRET -4.5.
Screening CCSc1nc(C2CC2)cc(-c2cccs2)c1C#N returned Sa RN4220 lethal 7.7, ugtP null kill 93.0*, PrPC TRFRET -3.1 and BJeLR viability -5.9.
`CCn1c(SCC(=O)NN=Cc2ccccc2OCC(=O)O)nnc1-c1ccccc1` gave Sa RN4220 lethal 3.1 and ugtP null kill 7.3.
For Cc1cc2c(cc1C)CSC(c1ccccc1O)SC2 the results were Sa RN4220 lethal -2.9, ugtP null kill -19.6, PrPC TRFRET -6.1 and BJeLR viability 1.5.
COc1cc(C(=O)ON=C2C=CC(=O)C(C)=C2)cc(OC)c1OC was read as Sa RN4220 lethal 6.8 and ugtP null kill -6.5.
Screening O=C(NC(=S)N(Cc1ccccc1)Cc1ccccc1)c1ccccc1F returned Sa RN4220 lethal 95.0*, ugtP null kill 94.4*, PrPC TRFRET -6.5 and BJeLR viability -4.0.
Screening CCOC(=O)C(=NO)C1=NC(C)(C)Cc2cc(C)c(C)cc21 returned Sa RN4220 lethal 4.5 and ugtP null kill 5.8.
CC(C)OC(=O)CC(=O)CSc1nc2c(c(-c3cccs3)c1C#N)CCC2 was read as Sa RN4220 lethal 1.6, ugtP null kill -2.5, PrPC TRFRET -1.2 and BJeLR viability 5.4.
Cc1cccc(N(C)S(=O)(=O)c2ccc3[nH]cc(C(=O)N4CCOCC4)c(=O)c3c2)c1 was read as Sa RN4220 lethal 2.8, ugtP null kill 4.5, PrPC TRFRET 7.4 and BJeLR viability -5.2.
For CC(=O)N1CCN(c2ccc(NC(=O)c3ccc([N+](=O)[O-])o3)cc2Cl)CC1 the results were Sa RN4220 lethal 99.1*, ugtP null kill 99.7*, PrPC TRFRET 9.6 and BJeLR viability -3.9.
`CC(Oc1ccccc1)C(=O)NC1C(=O)N2C1SC(C)(C)C2C(=O)O` (configuration not stated) gave Sa RN4220 lethal 100.3*, ugtP null kill 100.3*, PrPC TRFRET -8.6 and BJeLR viability 1.9.
For Nc1c(C(=O)Nc2ccc3c(c2)OCCO3)nnn1Cc1ccc(Cl)cc1 the results were Sa RN4220 lethal 2.1, ugtP null kill -4.9, PrPC TRFRET 20.5 and BJeLR viability 9.7.
`CC12CN3CCN(CC(C3)C1=NNC(=O)Nc1cccc(Cl)c1)C2` gave Sa RN4220 lethal 6.4 and ugtP null kill 5.5.
O=C1Nc2ccccc2Oc2cc([N+](=O)[O-])cc(Oc3ccccc3)c21 was read as Sa RN4220 lethal 93.5*, ugtP null kill 86.4, PrPC TRFRET 5.9 and BJeLR viability 3.6.
For O=C(c1cccs1)c1no[n+]([O-])c1C(=O)c1cccs1 the results were Sa RN4220 lethal 4.9, ugtP null kill 4.9 and BJeLR viability 71.4*.
Screening COc1cccc(C=NNC(=O)c2cccc3ccccc23)c1OC returned Sa RN4220 lethal 1.6 and ugtP null kill 10.4.
Screening Clc1ccc(C(Cn2ccnc2)OCc2csc3c(Cl)cccc23)c(Cl)c1 (configuration not stated) returned Sa RN4220 lethal 99.2*, ugtP null kill 96.4* and PrPC TRFRET -2.1.
For O=C(Nc1ccc2c(c1)OCO2)Nc1ccc2c(c1)OCO2 the results were Sa RN4220 lethal 3.3, ugtP null kill -8.6, PrPC TRFRET 9.1 and BJeLR viability 12.1.
`COc1cccc(CNC(=O)C2CCCN(S(=O)(=O)c3ccc4c(c3)C(C)(C)C(=O)N4C)C2)c1` (configuration not stated) gave Sa RN4220 lethal 1.7, ugtP null kill 9.9, PrPC TRFRET 12.1 and BJeLR viability 7.7.
For CC(C)CCn1c2ccccc2c2cc(CC(N)=O)ccc21 the results were Sa RN4220 lethal -2.7, ugtP null kill 83.5*, PrPC TRFRET 2.3 and BJeLR viability -4.3.
For CCCCCCCCCCCC1=C(O)C(=O)C=C(O)C1=O the results were Sa RN4220 lethal 99.5*, ugtP null kill 99.6* and BJeLR viability -3.3.
For CC(=O)N(Cc1cc(=O)[nH]c2ccccc12)c1ccccc1 the results were Sa RN4220 lethal 1.8, ugtP null kill -0.8, PrPC TRFRET 2.5 and BJeLR viability -1.7.
For CCCCCCCN(C(=O)CCl)c1cccc(C)c1 the results were Sa RN4220 lethal 25.4, ugtP null kill 87.4*, PrPC TRFRET 5.7 and BJeLR viability 91.9*.
`Cc1ccc(S(=O)(=O)NN=Cc2ccc(C#N)cc2)cc1` gave Sa RN4220 lethal 1.5 and ugtP null kill 2.9.
CC(=NNC(=O)c1nnn(-c2nonc2N)c1CN(C)c1ccccc1)c1cccc(O)c1 was read as Sa RN4220 lethal 0.9 and ugtP null kill -1.1.
Screening O=C(c1ccccc1)c1cnc(Nc2ccccc2Cl)s1 returned Sa RN4220 lethal 4.7, ugtP null kill 11.4 and BJeLR viability 1.2.
`CCCCC(=O)NC(c1ccc(C(C)C)cc1)c1ccc2cccnc2c1O` (configuration not stated) gave Sa RN4220 lethal 33.8, ugtP null kill -3.5, PrPC TRFRET 12.6 and BJeLR viability 53.7*.
COc1ccc(CN2C[C@]3(C=C(C)Cn4c(=O)n(-c5ccccc5)c(=O)n43)N=C2NC(=O)c2ccccc2)c(OC)c1 was read as PrPC TRFRET 0.0.
